BoNT-A LC inh2 – BoNT/A light chain protease inhibitors, primary screen, biochemical, flow cytometry, MLPCN library; multiplex microsphere protease substrate cleavage; Botulinum neurotoxin type A light chain protease (Clostridium botulinum A str. ATCC 3502); hit rate 0.17% among 360,000; inhibition, % at 10 µM; note: plate controls were buffer without enzyme for full effect and enzyme alone for no effect
BoNT-F LC inh – BoNT/F light chain protease inhibitors, primary screen, biochemical, flow cytometry, MLPCN library; hit rate 0.22% among 360,000; AID 588497, 2011; Multiplex microsphere protease cleavage assay; inhibition, % at 10 µM; Botulinum neurotoxin type F light chain protease (Clostridium botulinum); in the data active = inhibition above about 35%, passing the limit was not always enough; inconclusive = no clear call, values can overlap the other calls; note: plate controls were buffer without enzyme for full effect and enzyme alone for no effect
Bead autofluor – counter-screen for toxin protease inhibitors: compound fluorescence; compound autofluorescence counterscreen, microsphere flow cytometry; stronger effect = higher value; fluorescence intensity (concentration not given with the values); hit rate 3.1% among 360,000; in the data active = fluorescence intensity above about 16000; inconclusive = no clear call, values can overlap the other calls
Anthrax LF prot – Bacillus anthracis LF protease inhibitors, primary screen, biochemical, multiplex microsphere, MLPCN library; Lethal factor (Bacillus anthracis), P15917; multiplex microsphere protease cleavage assay; inhibition, % at 10 µM; hit rate 0.12% among 360,000; AID 588501, 2011; note: plate controls were buffer without enzyme for full effect and enzyme alone for no effect
Target sequence (P15917 whole entry, looked up): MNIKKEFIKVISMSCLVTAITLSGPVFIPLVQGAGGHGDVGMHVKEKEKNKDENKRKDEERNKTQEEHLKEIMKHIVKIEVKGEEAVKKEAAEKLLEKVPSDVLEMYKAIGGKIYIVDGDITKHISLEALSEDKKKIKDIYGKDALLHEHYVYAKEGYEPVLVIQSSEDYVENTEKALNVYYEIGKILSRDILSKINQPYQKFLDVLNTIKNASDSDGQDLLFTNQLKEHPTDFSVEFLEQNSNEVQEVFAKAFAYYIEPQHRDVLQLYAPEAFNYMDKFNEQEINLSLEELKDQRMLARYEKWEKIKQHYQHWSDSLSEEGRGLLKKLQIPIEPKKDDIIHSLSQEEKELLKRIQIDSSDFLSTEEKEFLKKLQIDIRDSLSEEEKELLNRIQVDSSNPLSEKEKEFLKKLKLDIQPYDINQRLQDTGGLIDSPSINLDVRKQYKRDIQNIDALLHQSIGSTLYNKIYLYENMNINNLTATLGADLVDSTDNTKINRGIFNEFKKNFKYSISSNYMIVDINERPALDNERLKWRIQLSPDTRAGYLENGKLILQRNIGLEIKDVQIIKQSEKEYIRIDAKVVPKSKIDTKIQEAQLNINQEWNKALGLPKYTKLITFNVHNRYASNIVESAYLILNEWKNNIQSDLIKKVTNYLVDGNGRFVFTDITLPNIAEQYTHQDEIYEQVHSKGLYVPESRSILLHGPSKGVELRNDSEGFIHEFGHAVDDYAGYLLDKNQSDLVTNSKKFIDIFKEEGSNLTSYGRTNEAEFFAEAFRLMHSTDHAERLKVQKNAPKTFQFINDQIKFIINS
The depositor's hits bear a star; ? = inconclusive. An excerpt weighted towards active compounds, which were near 3.5% of everything screened. Cut-off read from the data, not from the text of the source, unless noted: active = inhibition above about 30%; inconclusive = no clear call, values can overlap the other calls; inactive = below that.

SMILES	BoNT-A LC inh2	BoNT-F LC inh	Bead autofluor	Anthrax LF prot
CCc1ccc(/C=N\n2cnnc2)cc1	6	45*	3657	?
O=C(Nc1ccc(NS(=O)(=O)c2ccccc2)cc1)c1ccccc1	-3	-20	4015	-12
COc1ccccc1CNc1nc2nc(C)c(Cl)c(=O)n2[nH]1	?	1	21476*	-4
CC1(C)Cc2c(sc3ncnc(N)c23)CO1	4	6	18415*	-8
Oc1c(C=C2N=c3ccccc3=N2)sc(=S)n1C1CCCCC1	70*	22	2417	33*
C[C@H](NC(=O)Nc1cccc(C(F)(F)F)c1)C(=O)O	?	-4	21298*	-3
Cc1ccc2cc(CNC[C@H]3O[C@@H](n4cc(C)c(=O)[nH]c4=O)C[C@@H]3O)c(N3CCOCC3)nc2c1	0	-2	3443	-2
O=C(O)c1cc(S(=O)(=O)N2CCCCC2)ccc1Cl	-1	?	3030	3
COc1ccc(-n2c(C)nn(C)c2=O)c(OC)c1	?	3	18468*	-8
CCc1c(C)c2ccc(OCC(=O)OC(C)C)c(C)c2oc1=O	-1	-2	24390*	1
O=C1CCCCC(=O)[C@H](OC(=O)c2ccccc2)C[C@H](c2ccccc2)O1	1	-2	5707	0
CCOC(=O)/C(=C/c1c[nH]c2ccccc12)NC(C)=O	2	4	19612*	-2
O=C(Nc1nccs1)C1CCCN1S(=O)(=O)c1ccc(Cl)cc1 (configuration not stated)	0	-2	11397	-1
COC(=O)[C@]12CCCCC=C1N(Cc1ccccc1)C(=O)[C@H](CC(=O)NCCCCc1ccccc1)C2	0	3	6186	-5
CC1CC2(O)c3no[n+]([O-])c3CCC2N1O (configuration not stated)	2	3	22460*	-1
O=C(CN1C(=O)NC2(CCCCCC2)C1=O)c1ccc(Cl)cc1	0	7	?	2
CN(c1ccc([N+](=O)[O-])cc1C(=O)Nc1ccccc1)C1CCCCC1	3	4	21198*	-4
Cc1nn(Cc2ccccc2)c(C)c1NC(=O)c1cc(-c2ccco2)on1	2	0	20385*	2
COc1ccc(-c2ccc(SCC(=O)N3CCOCC3)nn2)cc1	1	6	22594*	-3
COc1cc(C2C(C#N)=C(N)Oc3c2oc(CO)cc3=O)ccc1OC(C)C (configuration not stated)	?	-2	20218*	-1
COc1cc2c(cc1OC)C(C)N(S(=O)(=O)c1ccc(C)cc1)CC2 (configuration not stated)	0	-4	3602	4
CCN(C(=O)COC(=O)c1cc(Cl)ccc1OC)c1c(N)n(Cc2ccccc2)c(=O)[nH]c1=O	0	-1	3733	-5
O=C(Nc1ccc(-c2cnco2)cc1)c1ccc(F)cc1F	?	?	3173	24
CCSc1nc2sc3c(c2c(=O)n1-c1ccccc1C)CCN(C)C3	16	5	4927	13
Cc1ccccc1C(=O)NCCCn1ccnc1	0	37*	3866	-1
SMILES	BoNT-A LC inh2	BoNT-F LC inh	Bead autofluor	Anthrax LF prot
COc1ccc(CCn2c(C)cc3c(c2=O)C(c2ccncc2)C(C#N)=C(N)O3)cc1OC (configuration not stated)	0	1	3342	-3
COc1ccc(NC(=O)N2CCCc3ccccc32)cc1	0	-3	20850*	-1
Cc1cccc(N2C(=O)CC(N(C(=O)c3ccco3)c3cccc(C)c3)C2=O)c1 (configuration not stated)	?	-7	17561*	0
O=C(NCc1cccc(C(F)(F)F)c1)C1CCN(c2ncccn2)CC1	1	2	22251*	1
Cc1nn2c(NCCOCCO)c3c(nc2c1-c1ccccc1)CCCC3	-1	-7	9642	-4
O=C(O)c1ccc(CS(=O)(=O)Cc2ccccc2F)o1	-1	-6	8061	-4
CC1CCN(S(=O)(=O)c2cccc(S(=O)(=O)N3CCOCC3)c2)CC1	0	-2	16191*	-1
COc1ccc(C(=O)Nc2ccc(S(=O)(=O)N3CCN(C)CC3)cc2)cc1	0	-7	5222	0
O=C(CN(C(=O)Cn1nnc(-c2ccc(F)cc2)n1)c1ccc(F)c(Cl)c1)NCC1CCCO1 (configuration not stated)	0	0	2166	-1
O=C(c1cc2cc([N+](=O)[O-])ccc2oc1=O)N1CCN(c2ncccn2)CC1	6	38*	7793	-2
O=c1[nH]c2cnn(-c3ccccc3)c2c(=O)n1O	0	4	3972	-8
Cc1cc(NC(=O)CSc2nnc(-c3ccc(S(=O)(=O)N4CCCC4)cc3)n2C)no1	1	-1	7416	-1
COc1cccc(C2NC(=O)NC(O)(C(F)(F)F)C2C(=O)c2cccnc2)c1OC (configuration not stated)	1	0	22761*	1
COc1ccc2c(c1)CCc1c(C(=O)Nc3ccc(OC)c(OC)c3)noc1-2	-2	-3	20591*	-1
CCOC(=O)c1c(-c2cccs2)csc1NC(=O)CC(C)C	0	-9	4044	0
COc1ccc(NC(=O)CC(Cc2ccccc2)C(=O)O)cc1 (configuration not stated)	0	0	22709*	-3
Cn1ccc2c(-c3cccc(C=O)c3)cc3c(c21)C1CCC3C1 (configuration not stated)	1	1	4170	-7
CCN(CC)S(=O)(=O)c1cc(NC(=O)C(=O)c2c(-c3ccccc3)cc3ccccn23)ccc1C	-4	-10	25900*	-3
CCc1ccc(NC(=O)c2cc(-c3ccco3)on2)cc1	-2	-3	24283*	-1
O=C(Nc1cccn(Cc2c(Cl)cccc2Cl)c1=O)C1CC1	2	3	4172	0
OC[C@H]1O[C@H](c2nc(-c3nc(-c4cccc(-n5cccc5)c4)no3)cs2)C[C@@H]1O	0	-4	3538	-6
NC(=O)CCCc1nc(-c2ccccc2)no1	?	?	5425	-5
CCOc1ccc(OCC)c(NC(=O)CSc2nc3c(c(=O)n(C)c(=O)n3C)n2CC)c1	0	-1	19457*	-2
CC(C)OCCCn1c(=NC(=O)c2ccncc2)c(C#N)cc2c(=O)n3ccccc3nc21	1	-3	10844	-4
CC1=NN(c2ccc(C(=O)OC(C)C)cc2)C(=O)/C1=C\C=C\c1ccco1	2	-2	19581*	-5

High-throughput results as filed in PubChem.
